Results from PubChem BioAssay (EPA / NIEHS).
Active and inactive are the calls of the source. Rule for the calls: active = hit-call score of the fitted dose curve at least 0.9, where 1 is the maximum; inactive = score below 0.9.

Each molecule was assayed on Hypoxia-inducible factor 1-alpha (Homo sapiens) (UniProt Q16665) (assay: LTEA_HepaRG_HIF1A: Life Technologies and Expression Analysis (LTEA) Assay for Hypoxia-inducible factor 1 (HIF1A) Trancription factor using HepaRG (AID 2283503;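 note: HIF1A transcript by TaqMan qRT-PCR normalized to ACTB GAPDH and POLR2A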)). Details: mRNA level, 48 h; actives raise or lower the signal.
Description: LTEA_HepaRG is a cell based, multiplexed-readout assay that uses HepaRG, a human liver cell line, with measurements taken at 48 hours after chemical dosing on a 96-well plate.LTEA_HepaRG_HIF1A is one of 102 assay component(s) measured in the LTEA HepaRG cell culture assay. It is a marker of Cell proliferation, survival, death.Data from the assay component LTEA_HepaRG_HIF1A was analyzed into 1 endpoint. This assay endpoint, LTEA_HepaRG_HIF1A, was analyzed with bidirectional fitting relative to DMSO as the negative control and baseline of activity. Using a type of inducible reporter, measures of mRNA induction for gain or loss-of-signal activity can be used to understand regulation of transcription factor activity. To generalize the intended target to other relatable targets, this assay endpoint is annotated to the dna binding intended target family, where the subfamily is basic helix-loop-helix protein.
A total of 1060 chemcials from the ToxCast library were tested in eight-point concentration-response experiments. Cell culture and cytotoxicity assays were conducted at Thermo Fisher Scientific's Custom Services facility (Madison, WI). A single lot of human HepaRG cells (Thermo Fisher Scientific, Frederick, MD) was used for the cell culture experiments. 96-well format collagen type I coated plates of human HepaRG cells were prepared using established methods. Briefly, cryopreserved HepaRG cells were thawed, plated at a density of approximately 100,000 cells/well in HepaRG Thaw, Plate, and General Purpose media (HPRG770, Thermo Fisher Scientific), and incubated for 48 hours. 0.5% DMSO was selected as vehicle control to balance the requisite need of DMSO in HepaRG cultures to maintain differentiation (for example, baseline metabolism, proportions of hepatocytes vs. cholangiocytes), while enabling further hepatic receptor pathway activation (for example, PXR and CAR) in response to chemical exposure. 48 hours after plating, the culture medium was replaced with HepaRG Serum-Free Incudtion Media. Cells were exposed to each test chemical in duplicate and maintained in CO2 incubators for another 48 hours. Chemical plates were thawed to room temperature and 200x concentrations of treatment groups were prepared. 8-point conentration-reponse curves were made with the highest exposure at 100 uM, followed by half-log dilutions, all in 0.5% DMSO. Each test plate contained variouse controls, induction positive controls (1mM phenobarbital), cytotoxicity positive controls ([…] aflatoxin B1), vehicle controls (0.5% DMSO), and total lysis controls (0.5% DMSO). Cell morphology images were taken using an Essen IncuCyte FLR automated microscope, with six 96-well plates imaged in about 24 minutes. Images were captured and exported and JPEG files. Spent culture media was transfered to black-well plates for the LDH assay, and remaining media was sorted at -80 C for later use. Cells were treated with RLT buffer and frozen until shipped for gene expression analysis. Total RNA was isolated from the cell suspension in 75 uL of Buffer RLT (Qiagen, Germantown, MD 20874) by Quintiles/Expression Analysis (Durham, NC) using a custom isolation procedure. Total RNA from each plate well was transferred to a preamplification plate. Fluidigm's 96.96 Dynamic ArrayTM (Fluidigm, Amsterdam, the Netherlands) technology was used for gene expression analyses by quantitative reverse transcription polymerase chain reaction (qRT-PCR, performed by Quintiles/Expression Analysis, Durham, NC)89. Standard TaqManTM Assays (Applied Biosystems/ThermoFisher Scientific, Foster City, CA) were used to assess the expression of 93 genes selected based on their selectivity and sensitivity to important hepatic receptors known to be modulated by environmental chemicals; importance in human hepatocyte functionality; and hepatotoxicity. […]

Hypoxia-inducible factor 1-alpha (Homo sapiens), sequence (Q16665 whole entry, looked up): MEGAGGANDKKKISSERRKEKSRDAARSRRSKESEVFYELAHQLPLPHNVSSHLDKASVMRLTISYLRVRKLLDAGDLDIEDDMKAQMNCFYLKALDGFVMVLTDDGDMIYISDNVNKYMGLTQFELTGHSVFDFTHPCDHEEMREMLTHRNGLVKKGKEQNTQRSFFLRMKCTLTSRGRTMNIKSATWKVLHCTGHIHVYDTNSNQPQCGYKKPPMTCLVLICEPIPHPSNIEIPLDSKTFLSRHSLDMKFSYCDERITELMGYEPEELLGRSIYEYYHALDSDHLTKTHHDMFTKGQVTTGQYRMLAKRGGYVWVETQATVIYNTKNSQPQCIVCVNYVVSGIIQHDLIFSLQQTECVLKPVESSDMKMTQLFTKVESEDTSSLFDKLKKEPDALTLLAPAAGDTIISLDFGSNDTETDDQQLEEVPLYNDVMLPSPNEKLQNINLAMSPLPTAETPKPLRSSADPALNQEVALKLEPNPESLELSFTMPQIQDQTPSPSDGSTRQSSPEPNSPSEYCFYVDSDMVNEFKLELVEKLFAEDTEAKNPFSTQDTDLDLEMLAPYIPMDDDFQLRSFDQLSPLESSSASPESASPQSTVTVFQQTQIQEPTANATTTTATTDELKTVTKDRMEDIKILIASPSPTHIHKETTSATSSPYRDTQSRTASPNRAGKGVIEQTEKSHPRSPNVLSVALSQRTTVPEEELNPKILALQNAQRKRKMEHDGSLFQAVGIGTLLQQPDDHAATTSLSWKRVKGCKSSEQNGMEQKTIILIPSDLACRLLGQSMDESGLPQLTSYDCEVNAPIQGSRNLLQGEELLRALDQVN

Compound	AC50	outcome
COc1cc(C=O)cc2c1[C@H](COC(N)=O)[C@]1(OC(C)=O)ON2C[C@H]2[C@@H]1N2C(C)=O	3.94 µM (active)	
CN(C)c1ccccc1		inactive
N#CC(Br)Br		inactive
O=[N+]([O-])C(Br)(CO)CO		inactive
CC(C)(C)C(O)(CCc1ccc(Cl)cc1)Cn1cncn1 (stereo not given)		inactive
ClC1=C(Cl)[C@]2(Cl)[C@H]3[C@H]([C@@H]4C=C[C@H]3C4)[C@@]1(Cl)C2(Cl)Cl		inactive
CCN(CC)CCO		inactive
CCNS(=O)(=O)C(F)(F)C(F)(F)C(F)(F)C(F)(F)C(F)(F)C(F)(F)C(F)(F)C(F)(F)F		inactive
CO[C@@H]1[C@H](OC(=O)NC(=O)CCl)CC[C@]2(CO2)[C@H]1[C@@]1(C)O[C@@H]1CC=C(C)C		inactive
C1=Cc2cccc3cccc1c23		inactive
CCOC(=O)[C@]1(c2ccccc2)Oc2ccccc2[C@@H]1N	82.2 µM (active)	
ClCCOCCCl		inactive
Nc1cc(Cl)cc(C(=O)O)c1Cl		inactive
N#CC(Br)(Br)C(N)=O		inactive
CCC[CH2][Sn]([Cl])([CH2]CCC)[CH2]CCC	2.07 µM (active)	
OCCOCCO		inactive
CS(=O)(=O)NC(=O)c1cc(Oc2ccc(C(F)(F)F)cc2Cl)ccc1[N+](=O)[O-]		inactive
CC(C)(OOC(C)(C)c1ccccc1)c1ccccc1		inactive
c1ccc2c(c1)oc1ccccc12		inactive
Nc1ccc(N=Nc2ccccc2)cc1		inactive

Compound	AC50	outcome
OCCCl		inactive
COC(=O)Nc1nc2ccccc2[nH]1		inactive
CCC12COCN1COC2		inactive
CCOc1cccc(C2(N3CCN(c4ccccc4)CC3)CCC(C)CC2)c1 (stereo not given)		inactive
Brc1ccc(Oc2ccccc2)cc1		inactive
O=P(OCCCl)(OCCCl)OCCCl		inactive
c1ccc(C2CO2)cc1 (stereo not given)		inactive
Oc1ccccc1Cl		inactive
O=[N+]([O-])c1ccc(Oc2ccc(Cl)cc2Cl)cc1		inactive
CCCCCCCCn1sccc1=O		inactive
Clc1ccc(C(c2ccc(Cl)cc2)C(Cl)(Cl)Cl)cc1		inactive
CC(C)COC(=O)c1ccccc1C(=O)OCC(C)C		inactive
CCCCC(CC)COC(=O)c1ccc(C(=O)OCC(CC)CCCC)c(C(=O)OCC(CC)CCCC)c1 (stereo not given)		inactive
C=CCc1ccc2c(c1)OCO2		inactive
CCCCCCCCCCCCCN1CC(C)OC(C)C1 (stereo not given)		inactive
[O-][Cl+]O		inactive
O=C(Nc1ccccc1)c1ccccc1I		inactive
Cc1ccc([N+](=O)[O-])cc1		inactive
Cc1ccc(N)cc1		inactive
Cc1ccc(N=C=O)cc1N=C=O		inactive
